Results filed as inconclusive are left out. Calls of active or inactive are those of the source. The calls were made as follows, unless noted: active = hit-call score of the fitted dose curve at least 0.9, where 1 is the maximum; inactive = score below 0.9.
How the values were obtained:
[1] = read-out: Vascular cell adhesion molecule 1 (VCAM1), VCAM1 (gene 7412); test: BSK_LPS_VCAM1: BioMAP Diversity Plus: LPS Assay for Vascular cell adhesion molecule 1 (VCAM1) Biomarker Activity (AID 2283086); settings: primary human HUVEC with PBMC; actives raise or lower the signal
Procedure, shortened: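 ELISA read-out of VCAM-1 at 24 h post-dosing in an LPS-driven HUVEC/PBMC primary human co-culture; gain or loss of signal fitted bidirectionally against DMSO baseline. Cytotoxicity tracked in parallel cultures by SRB total-protein staining.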

[2] = read-out: CD38, CD38 (gene 952); test: BSK_SAg_CD38: BioMAP Diversity Plus: SAg Assay for CD38 Biomarker Activity (AID 2283087); settings: primary human HUVEC with PBMC; actives raise or lower the signal
Procedure, shortened: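 Measures CD38 on a human endothelial/PBMC co-culture driven by SEB and TSST-1, 24 h after compound exposure, using ELISA with fluorescence detection; DMSO defines baseline for bidirectional curve fitting.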

[3] = read-out: CD40, CD40 (gene 958); test: BSK_SAg_CD40: BioMAP Diversity Plus: SAg Assay for CD40 Biomarker Activity (AID 2283088); settings: primary human HUVEC with PBMC; actives raise or lower the signal
Procedure, shortened: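 Endpoint derived by fitting increases or decreases versus DMSO controls. CD40 is detected by fluorescence ELISA in a human vascular co-culture of endothelium and PBMC at 24 h.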

[4] = read-out: CD69, CD69 (gene 969); test: BSK_SAg_CD69: BioMAP Diversity Plus: SAg Assay for CD69 Biomarker Activity (AID 2283089); settings: primary human HUVEC with PBMC; actives raise or lower the signal;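 as to AC50: cell surface CD69 protein quantified by ELISA with fluorescence detection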
Procedure, shortened: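 Primary human vascular co-culture (umbilical vein endothelium with peripheral blood mononuclear cells) exposed to test chemical for 24 h. CD69 levels quantified by fluorescence ELISA; DMSO served as negative control for bidirectional fitting.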

[5] = read-out: Monocyte Chemoattractant Protein-1 (MCP1), CCL2 (gene 6347); test: BSK_SAg_MCP1: BioMAP Diversity Plus: SAg Assay for Monocyte Chemoattractant Protein-1 (MCP1) Biomarker Activity (AID 2283090); settings: primary human HUVEC with PBMC; actives raise or lower the signal
Procedure, shortened: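 Values derive from bidirectional fitting of ELISA-measured MCP1 against DMSO controls. Readings were taken 24 h after dosing human vascular endothelial cells co-cultured with peripheral blood mononuclear cells under superantigen stimulation.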

[6] = read-out: E-selectin (Homo sapiens) (UniProt P16581); test: BSK_SAg_Eselectin: BioMAP Diversity Plus: SAg Assay for Eselectin Biomarker Activity (AID 2283091); settings: primary human HUVEC with PBMC; actives raise or lower the signal
Procedure, shortened: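 Endpoint values derive from bidirectional fitting relative to DMSO, using ELISA-measured E-selectin in a human vascular co-culture (umbilical vein endothelium plus PBMC) sampled 24 h after dosing.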

[7] = read-out: Monokine induced gamma interferon (MIG), CXCL9 (gene 4283); test: BSK_SAg_MIG: BioMAP Diversity Plus: SAg Assay for Monokine induced gamma interferon (MIG) Biomarker Activity (AID 2283092); settings: primary human HUVEC with PBMC; actives raise or lower the signal
Procedure, shortened: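 Endothelial cells and PBMC were co-cultured, exposed to test chemicals, and sampled 24 h later. MIG was measured by ELISA, and responses were fitted in both directions relative to DMSO.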

[8] = BSK_SAg_PBMCCytotoxicity: PBMC Cytotoxicity Assessment in the BioMAP Diversity Plus: SAg Assay (AID 2283093); settings: primary human HUVEC with PBMC;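 also: fitted both ways against DMSO so a hit may be loss or gain of signal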;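 as to AC50: PBMC superantigen activated with SEB plus TSST-1 one hour after compound addition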
Procedure, shortened: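 PBMC viability by Alamar Blue reduction, fluorescence read at 546/580 nm after 6 h dye exposure. Cells were dosed 1 h before SEB plus TSST-1 activation (20 ng/mL final each), then held 90 h; endothelial/PBMC human co-culture.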

[9] = read-out: Interleukin-8 (IL8), CXCL8 (gene 3576); test: BSK_SAg_IL8: BioMAP Diversity Plus: SAg Assay for Interleukin-8 (IL8) Biomarker Activity (AID 2283094); settings: primary human HUVEC with PBMC; actives raise or lower the signal
Procedure, shortened: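 HUVEC/PBMC co-culture, 24 h post-dose; IL-8 by ELISA. Gain or loss of signal fitted bidirectionally vs DMSO baseline.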

[10] = BSK_SAg_Proliferation: Cell Proliferation Assessment in the BioMAP Diversity Plus: SAg Assay (AID 2283095); settings: primary human HUVEC with PBMC;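 also: relative cell number as total protein by SRB absorbance in sub-confluent culture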
Procedure, shortened: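 HUVEC/PBMC co-culture, 96-well. TCA-fixed (10%), 0.1% SRB stain, A560 at 96 h. Protein content used as viability readout; bidirectional fitting vs DMSO control.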

[11] = BSK_SAg_SRB: Viability Assessment in the BioMAP Diversity Plus: SAg Assay (AID 2283096); settings: primary human HUVEC with PBMC;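 also: cells read one day after compound addition; hits may be either gain or loss of signal compared with DMSO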
Procedure, shortened: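 Compounds were added to a human vascular co-culture of umbilical vein endothelium and PBMC. After 24 h, parallel cultures were fixed with 10% TCA, stained with 0.1% sulforhodamine B and read at 560 nm. Gain or loss of signal was fitted relative to DMSO.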

[12] = target: Cytochrome P450 3A4 (Homo sapiens) (UniProt P08684); test: NVS_ADME_hCYP3A4: NovaScreen (NVS) CYP450-related Enzyme Activity (ADME) Assay for human CYP3A4 (AID 2283110; active = hit-call score of the fitted dose curve at least 0.9, where 1 is the maximum)
Procedure, shortened: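 Recombinant CYP3A4 from insect cells, fluorescence enzyme read-out, 0.33 h after chemical addition. Acetonitrile = negative control/baseline. Primary HTS: 10 uM in duplicate; actives re-tested in concentration series.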

[13] = target: human CYP1A1, CYP1A1 (gene 1543) (UniProt P04798); test: NVS_ADME_hCYP1A1: NovaScreen (NVS) CYP450-related Enzyme Activity (ADME) Assay for human CYP1A1 (AID 2283100; active = hit-call score of the fitted dose curve at least 0.9, where 1 is the maximum)
Procedure, shortened: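 Inhibition of recombinant CYP1A1 turnover was assessed fluorometrically in a biochemical format 1 h after compound exposure. Testing began at 10 uM in duplicate and progressed to concentration series reaching 20 uM, with on-plate positive and negative controls.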

[14] = target: human CYP2B6, CYP2B6 (gene 1555) (UniProt P20813); test: NVS_ADME_hCYP2B6: NovaScreen (NVS) CYP450-related Enzyme Activity (ADME) Assay for human CYP2B6 (AID 2283101; active = hit-call score of the fitted dose curve at least 0.9, where 1 is the maximum)
Procedure, shortened: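 Cell-free recombinant enzyme assay with a fluorogenic substrate; fluorescence intensity read 1 hour after dosing. Loss of signal relative to acetonitrile negative control indicates inhibition. Primary screen run in duplicate at 10 uM, actives then tested in concentration series.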

[15] = target: human CYP2C9, CYP2C9 (gene 1559) (UniProt P11712); test: NVS_ADME_hCYP2C9: NovaScreen (NVS) CYP450-related Enzyme Activity (ADME) Assay for human CYP2C9 (AID 2283108; active = hit-call score of the fitted dose curve at least 0.9, where 1 is the maximum)
Procedure, shortened: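 Recombinant human CYP2C9 expressed in SF9 cells, fluorogenic substrate, fluorescence read 0.75 h after dosing. Chemicals first run in duplicate at 10 uM, with actives followed in concentration series; loss of signal versus acetonitrile baseline.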

[16] = target: Cytochrome P450 2C19 (Homo sapiens) (UniProt P33261); test: NVS_ADME_hCYP2C19: NovaScreen (NVS) CYP450-related Enzyme Activity (ADME) Assay for human CYP2C19 (AID 2283113; active = hit-call score of the fitted dose curve at least 0.9, where 1 is the maximum;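 also: potency for inhibition seen as loss of fluorescent signal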)
Procedure, shortened: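 Biochemical CYP2C19 inhibition screen: insect-cell recombinant protein plus fluorescent substrate, 1 h, fluorescence intensity. Acetonitrile defined baseline activity. Single 10 uM concentration in duplicate, with concentration-response follow-up for actives.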

[17] = target: human CYP2D6, CYP2D6 (gene 1565) (UniProt P10635); test: NVS_ADME_hCYP2D6: NovaScreen (NVS) CYP450-related Enzyme Activity (ADME) Assay for human CYP2D6 (AID 2283107; active = hit-call score of the fitted dose curve at least 0.9, where 1 is the maximum)
Procedure, shortened: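 Biochemical fluorescence assay, insect-cell-derived enzyme. Read at 1 h; inhibition taken from loss of signal against acetonitrile. Screened at 10 uM in duplicate, with concentration series for actives.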

Measured: AC50

Sequence of Cytochrome P450 3A4 (Homo sapiens) (P08684 whole entry, looked up): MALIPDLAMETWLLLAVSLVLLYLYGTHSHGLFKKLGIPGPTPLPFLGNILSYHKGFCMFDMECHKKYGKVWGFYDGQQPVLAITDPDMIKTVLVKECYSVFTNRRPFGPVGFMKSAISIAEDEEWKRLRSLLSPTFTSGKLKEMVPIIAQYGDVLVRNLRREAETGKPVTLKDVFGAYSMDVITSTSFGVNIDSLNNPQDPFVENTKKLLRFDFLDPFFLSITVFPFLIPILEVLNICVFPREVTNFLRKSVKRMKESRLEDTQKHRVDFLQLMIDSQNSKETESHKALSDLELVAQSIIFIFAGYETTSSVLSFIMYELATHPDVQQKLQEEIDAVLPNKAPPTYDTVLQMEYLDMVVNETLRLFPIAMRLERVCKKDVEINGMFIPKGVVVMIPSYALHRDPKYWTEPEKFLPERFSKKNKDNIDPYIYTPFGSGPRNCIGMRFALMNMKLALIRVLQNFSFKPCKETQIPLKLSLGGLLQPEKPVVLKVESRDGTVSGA
Sequence of E-selectin (Homo sapiens) (P16581 whole entry, looked up): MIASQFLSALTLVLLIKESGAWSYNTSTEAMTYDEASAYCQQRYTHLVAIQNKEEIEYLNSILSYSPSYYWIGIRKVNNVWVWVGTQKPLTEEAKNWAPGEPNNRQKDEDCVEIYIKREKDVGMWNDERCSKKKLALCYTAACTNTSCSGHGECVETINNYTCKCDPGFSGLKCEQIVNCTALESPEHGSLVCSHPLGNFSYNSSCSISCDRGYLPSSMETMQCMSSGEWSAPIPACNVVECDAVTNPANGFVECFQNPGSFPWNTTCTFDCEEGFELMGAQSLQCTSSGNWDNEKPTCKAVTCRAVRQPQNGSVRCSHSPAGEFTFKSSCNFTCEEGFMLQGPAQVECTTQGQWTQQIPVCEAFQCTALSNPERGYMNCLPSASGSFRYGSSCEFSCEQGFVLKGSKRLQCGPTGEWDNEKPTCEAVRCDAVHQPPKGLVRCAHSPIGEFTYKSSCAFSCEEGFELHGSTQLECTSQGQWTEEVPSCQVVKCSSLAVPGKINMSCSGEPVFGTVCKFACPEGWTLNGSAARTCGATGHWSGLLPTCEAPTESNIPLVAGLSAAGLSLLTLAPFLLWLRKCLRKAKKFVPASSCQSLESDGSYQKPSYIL
Sequence of human CYP2B6, CYP2B6 (gene 1555) (P20813 whole entry, looked up): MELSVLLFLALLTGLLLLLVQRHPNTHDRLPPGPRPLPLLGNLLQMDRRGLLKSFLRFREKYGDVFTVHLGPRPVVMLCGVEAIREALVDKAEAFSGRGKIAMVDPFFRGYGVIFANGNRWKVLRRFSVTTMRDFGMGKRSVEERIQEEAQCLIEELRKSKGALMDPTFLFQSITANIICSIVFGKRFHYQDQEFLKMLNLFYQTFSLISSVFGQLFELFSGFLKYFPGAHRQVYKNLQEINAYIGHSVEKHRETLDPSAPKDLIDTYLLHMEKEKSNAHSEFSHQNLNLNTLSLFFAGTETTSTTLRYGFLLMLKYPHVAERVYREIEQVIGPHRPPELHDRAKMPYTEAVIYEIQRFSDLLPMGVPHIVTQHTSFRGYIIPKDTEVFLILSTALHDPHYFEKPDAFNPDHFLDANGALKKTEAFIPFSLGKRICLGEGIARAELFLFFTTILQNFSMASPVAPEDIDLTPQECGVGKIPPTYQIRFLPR
Sequence of human CYP2C9, CYP2C9 (gene 1559) (P11712 whole entry, looked up): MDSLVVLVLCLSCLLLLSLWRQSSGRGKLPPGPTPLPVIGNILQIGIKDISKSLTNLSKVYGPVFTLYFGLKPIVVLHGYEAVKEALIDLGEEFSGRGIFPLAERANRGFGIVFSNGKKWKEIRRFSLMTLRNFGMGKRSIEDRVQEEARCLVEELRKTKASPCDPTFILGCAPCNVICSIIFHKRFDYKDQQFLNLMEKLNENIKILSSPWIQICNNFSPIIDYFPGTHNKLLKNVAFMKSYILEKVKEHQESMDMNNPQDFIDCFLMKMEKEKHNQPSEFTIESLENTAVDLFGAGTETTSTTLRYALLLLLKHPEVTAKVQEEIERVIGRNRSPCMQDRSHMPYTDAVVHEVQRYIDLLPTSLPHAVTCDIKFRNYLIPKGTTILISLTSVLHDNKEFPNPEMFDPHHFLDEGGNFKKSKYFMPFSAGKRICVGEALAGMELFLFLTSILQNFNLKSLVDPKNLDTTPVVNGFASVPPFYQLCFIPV
Sequence of human CYP1A1, CYP1A1 (gene 1543) (P04798 whole entry, looked up): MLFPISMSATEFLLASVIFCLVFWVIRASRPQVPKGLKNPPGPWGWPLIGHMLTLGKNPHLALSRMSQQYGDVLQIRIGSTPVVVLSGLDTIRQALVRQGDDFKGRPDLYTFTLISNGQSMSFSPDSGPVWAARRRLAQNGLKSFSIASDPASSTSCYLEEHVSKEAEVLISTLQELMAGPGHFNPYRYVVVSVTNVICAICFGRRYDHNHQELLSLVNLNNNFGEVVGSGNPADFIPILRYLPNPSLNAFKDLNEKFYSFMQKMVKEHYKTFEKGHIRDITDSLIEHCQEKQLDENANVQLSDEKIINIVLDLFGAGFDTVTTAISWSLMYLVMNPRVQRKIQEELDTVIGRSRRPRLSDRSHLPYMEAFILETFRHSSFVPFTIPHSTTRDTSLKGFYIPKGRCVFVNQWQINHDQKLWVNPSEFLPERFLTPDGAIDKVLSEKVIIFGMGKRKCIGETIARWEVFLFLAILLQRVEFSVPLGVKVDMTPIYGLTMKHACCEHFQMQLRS
Sequence of human CYP2D6, CYP2D6 (gene 1565) (P10635 whole entry, looked up): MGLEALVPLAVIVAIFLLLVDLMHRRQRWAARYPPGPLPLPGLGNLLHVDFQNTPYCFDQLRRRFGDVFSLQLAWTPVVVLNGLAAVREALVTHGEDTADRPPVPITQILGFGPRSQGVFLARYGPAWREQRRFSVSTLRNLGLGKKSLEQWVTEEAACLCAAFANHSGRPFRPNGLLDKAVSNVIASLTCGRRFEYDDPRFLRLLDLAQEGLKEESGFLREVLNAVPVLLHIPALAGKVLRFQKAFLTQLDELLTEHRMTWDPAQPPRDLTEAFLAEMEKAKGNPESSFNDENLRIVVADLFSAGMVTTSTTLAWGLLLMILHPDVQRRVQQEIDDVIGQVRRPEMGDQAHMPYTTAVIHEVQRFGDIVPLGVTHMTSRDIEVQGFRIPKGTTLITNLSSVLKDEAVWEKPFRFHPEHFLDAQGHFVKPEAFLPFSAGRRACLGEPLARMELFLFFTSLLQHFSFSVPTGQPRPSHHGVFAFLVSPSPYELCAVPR

N#CC(Br)(Br)C(N)=O
not listed: [13] | [14] | [15] | [16] | [17]
inactive: all other assays above

c1ccc(N=Nc2ccccc2)cc1
not listed: [12] | [13] | [14] | [15] | [16] | [17]
inactive: all other assays above

CCCCCCCCCCCCCN1CC(C)OC(C)C1 (stereo not given)
not listed: [12] | [13] | [14] | [15] | [16] | [17]
inactive: all other assays above

CC(C)(C)C(O)(CCc1ccc(Cl)cc1)Cn1cncn1 (stereo not given)
active: [15] 6 µM | [12] 5.27 µM | [16] 0.698 µM
not listed: [17]
inactive: all other assays above

[As]#[In]
not listed: [12] | [13] | [14] | [15] | [16] | [17]
inactive: all other assays above

CCCCCCCCn1sccc1=O
inactive: [13]
active: [1] 6.97 µM | [2] 7.73 µM | [3] 10.2 µM | [4] 10.7 µM | [5] 11.7 µM | [6] 12.8 µM | [7] 14.2 µM | [8] 3.84 µM | [9] 13.4 µM | [10] 1.76 µM | [11] 20.8 µM | [14] 975 nM | [17] 7.91 µM | [15] 7.51 µM | [12] 8.75 µM | [16] 6.04 µM

ClC1=C(Cl)[C@]2(Cl)[C@H]3[C@H]([C@@H]4C=C[C@H]3C4)[C@@]1(Cl)C2(Cl)Cl
active: [1] 29.8 µM | [2] 16.8 µM | [3] 27.9 µM | [4] 27.5 µM | [5] 31.3 µM | [6] 32.7 µM | [7] 35 µM | [8] 15.4 µM | [9] 30.9 µM | [10] 15 µM | [11] 25.8 µM

CC(C)COC(=O)c1ccccc1C(=O)OCC(C)C
inactive: [2] | [3] | [5] | [7] | [9] | [11]
active: [1] 20 µM | [4] 20 µM | [6] 20 µM | [8] 37 µM | [10] 30.3 µM
